Reference: the supplement of paper PMC11417369
The full ranking holds about 25,000 sequences; the median of “ln(normalized median fluorescence intensity)” is about 7.1, and the highest 2% start at about 10. The list comes from a sample in which the highest values are over-represented; it also holds similar and randomly drawn sequences.

tested on: PfSIP2 AP2 domain 1 (GST-tagged); assay: gcPBM binding intensity (ln(normalized median fluorescence intensity)); higher = stronger DNA binding
In short: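 Alexa488 anti-GST antibody, scanned at 488 nm, detected GST-tagged P. falciparum DNA-binding domains that had been expressed in E. coli and incubated for 1 h on an Agilent 4 × 180k array. The array carried primer-extended double-stranded 36-bp intergenic genomic probes and negative controls. Binding intensity is the highest Masliner-normalised natural-log median intensity across replicate spots of either orientation of each probe.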

Row | Sequence | gcPBM binding intensity (ln)
1 | GTAGACATTATAATGGTGCAAAAAAATTAACAAAAA [GTGCAC_site9891] | 10.5
2 | ACTTTTTTTTTGTGTGTGCACTCGATTATATACATA [GTGCAC_site9846] | 10.3
3 | AACATTTTAAATTATACACACATTTTGAATATATAT [CACACA_site3470] | 7.2
4 | GAAAGAATAAAATAAACATGCAAATAAAACATAAAA [TGCATGCA_site471] | 7.2
5 | TTTTTTTTTTGATGTTGTACATATATATTATATATA [XGTACX_site6377] | 7.17
6 | ACGGAAAAAGAAAAGGTGCATATGGACACAATATAT | 11.3
7 | CTTGGGAAGTATTCAGTGCAAAATATAAGCAGGTCA [GTGCAC_site9758] | 7.75
8 | CTTTGGTTATAACACACATGCACACGTAAATAAATA [TGCATGCA_site976] | 7.63
9 | TACGTCTTTTTTTTGGTGCATAATTTTTTTGTACAA | 10.9
10 | TGTACGAGTCGTAGAGTGCAGTCTGGAGAAAAGTAC [GTGCAC_site9683] | 8.91
11 | TATAATAATATTATAGTGCATATTATTTATATATAA [GTGCAC_site9820] | 8.67
12 | AATTGAATAAATTAAACATGCACAGATGTTCTATTT [TGCATGCA_site692] | 6.89
13 | TATATGTTTACTTAATGTACTTACATTTTTATAACA [XGTACX_site1100] | 6.91
14 | ATATAATCAACTGCAAAGGTTTAAAAGGAAAAAATA [CACACA_negctrl_site989] | 6.79
15 | TATTATTAATATGTATGGTTGTAATCTGTGTCTCCT [TGCATGCA_negctrl_site190] | 7.12
16 | CAGGGCAGGGGGAAGGGTACACATAAAAGAAAATAA [XGTACX_site172] | 8.34
17 | AAGTGTATATAAAAATGTACATATTTCGATTTAAAT [XGTACX_site4161] | 7.11
18 | GAAAAATTAAAAATAACACACACATATATATATTTA [CACACA_site8896] | 6.98
19 | GGACTTAAATAAAATGGTACAGAATTTATATATATT [XGTACX_site8214] | 6.83
20 | AATAATATTTATTTTTGTACATATGTGCATTATAAA [XGTACX_site3682] | 7.13
21 | TTATTATTATAAAATTGTACTTGGTATATTAACATA [XGTACX_site5829] | 6.98
22 | ATCTATATCTATAATACACACATCATAAAATATGTA [CACACA_site7230] | 7.19
23 | AAAATGAAGAAGTGCACACATATATATATTTATATA [CACACA_site507] | 10.7

Row | Sequence | gcPBM binding intensity (ln)
24 | GATAAAATCACTGGTGCATGTAGATATATAATATTA [TGCATGCA_site589] | 10.5
25 | ATATCAAATTCTGAAACACACAAAATTACACCTCTA [CACACA_site169] | 7.06
26 | AAAAAAAAAAGAAATTGTACTTTTTGTTTAATAATT [XGTACX_site4681] | 6.65
27 | ATAATGAAGACTTTTTTACACACTTCATATATTATA [CACACA_site8630] | 6.96
28 | TTATAATATTAATGTGCACACAATTAAAATATTATA [CACACA_site2046] | 9.4
29 | ATAATTTCATAATACGTGCACATAATATATAAAAAA | 10.5
30 | AATTGAGAAGTGTGTTGTACATAATGGCACATACCT [XGTACX_site1370] | 7.22
31 | ATATATATTAATAGTTGTACTATTATAATATTACAA [XGTACX_site1213] | 7
32 | AATAAAAAAAAAAATAATATATATGTATAAATATAT [CACACA_negctrl_site1561] | 6.83
33 | GTATAATTATGTGCACGTACATATTTTATTATATAT [XGTACX_site8586] | 9.21
34 | TATATAAAAAATAGGTGGTCAACTTAAATATTTTAT [XGTACX_site4495] | 7.16
35 | TTAATTGACATAAAAAGTACTCATATAGATATGCAC [XGTACX_site6391] | 8.9
36 | ATATGTACGCAAGGTGCACACTGGTGCATTAAAAAA [CACACA_site1801] | 12.3
37 | TATTAGTCGAATGATGTACACACATACAAAACATTT [CACACA_site9331] | 6.96
38 | AAAAAAAATTTAATTGCACACAGGAAAATATAATTT [CACACA_site3810] | 7.01
39 | AAGGAGCCTATGAACACACACATGTACATATATTAA [CACACA_site4084] | 7.03
40 | ATATATTGCACTTTTTGTACATAATGAAAAATTTTT [XGTACX_site8223] | 8.1
41 | TCACCATATAAACGTGCACACTACAAAAATATATAA [CACACA_site5413] | 11
42 | TTTATATATTTATTCACACATATAATATTCCGTCGT [CACACA_site6120] | 6.88
43 | TTTGTTTGGTTTTGGTGTACTTTTTTTTTTTTTTCT [XGTACX_site2050] | 7.16
44 | AAAAATATAATATAATGTACACAAAAAAAAAAAAAT [XGTACX_site4914] | 7.13
45 | AAAAAAAAATTATTCACACATATATATATATATATA [CACACA_site5579] | 9.38
46 | TTTATTTTATCATTTGCACACGCACCCCCACATAAA [CACACA_site8007] | 11.5

Row | Sequence | gcPBM binding intensity (ln)
47 | ATATTATAGATATACACACACACATGCATGCACATA [CACACA_site6203] | 8.64
48 | ATATATATATATATAGTGCATAATGTTTTAATAGAT | 9.54
49 | TATTTTATATGATAGGTGCATTTTTTTTTTTTTTTT [GTGCAC_site9757] | 10.8
50 | TATTGTTACTTTATATGTACTAATTAAACATATACA [XGTACX_site6363] | 7.24
51 | AATAGTCGGGTGCATACACACCTTAAATATAATATA [CACACA_site8271] | 11.3
52 | GTTATAAATAAATACACACATACAAAAATATGACGT [CACACA_site1154] | 6.94
53 | TGATAAGTATACTAAAGTACATGAAAAATAACTTCC [XGTACX_site6908] | 6.87
54 | AATATAATATAATGCACACATAAAAAAAAAAAAAAA [CACACA_site304] | 7.47
55 | ATATTCTTGTTTAATACACACTGTAGTATTATATAT [CACACA_site4400] | 7.17
56 | GTATTCATGCTAAAGGTGCAATAATTTTTATAATAA [GTGCAC_site9603] | 10.9
57 | ATCATATTTATGTTGGTGCATTATACATAAAGTTTA [GTGCAC_site9574] | 10.2
58 | AGTTATTTTTATATTTCACACACATATACTTTTACA [CACACA_site9357] | 7.21
59 | TTTTTTTCAATATTTGCACACGATTAAAATATTTAA [CACACA_site5266] | 7.28
60 | AAAATATAATATAATGCACACATAAAAAAAAAAAAA [CACACA_site7989] | 7.19
61 | TTTGGATAAAAAATATGTACACACATATAGATATCT [XGTACX_site5660] | 6.9
62 | ATATTATATATATACACACACACATGCATGCACCTA [CACACA_site106] | 11.1
63 | TAATTATGCCAACACACACACACACCCAACTAAAAA [CACACA_site8823] | 7.32
64 | AGCACACGCAGACACACACACACACGCACACGCACA [CACACA_site6306] | 8.43
65 | TTGTTCATATTTTTTATTGTGTTAATATTTATAAAA [GTGCAC_negctrl_site423] | 7.28
66 | AGTTTTATATAAGCTTGTACTTAATATTATTAAGTA [XGTACX_site5919] | 6.99
67 | AAAAAAAAAATTTAGGTGCATACAAATAAATTATAT [GTGCAC_site9521] | 9.85
68 | ATATATATATATGTATGTATATATATATGTTTGATT [XGTACX_negctrl_site62] | 9.56
69 | AACTGTAAAAAATATAAACACACATAGAAATATATA [CACACA_site8002] | 7.01
